Data: the supplement of paper PMC11732987, “Enantioselective OTUD7B fragment discovery through chemoproteomics screening and high-throughput optimisation” (Communications Chemistry, 2025)

Columns and labels:
Test in all cases: log2 ratio of Biotin-Ahx-Ub-VS probe labelling (fragment/DMSO); higher = less target engagement (more negative = stronger competition), active = hit call of the paper (q ≤ 0.05, log2 ratio ≤ -1)
Conditions in all cases: compound concentration: 200 uM; treatment time: 3 h
USP42 = target: T1, USP42 (UniProt Q9H9J4)
T1 sequence (whole entry): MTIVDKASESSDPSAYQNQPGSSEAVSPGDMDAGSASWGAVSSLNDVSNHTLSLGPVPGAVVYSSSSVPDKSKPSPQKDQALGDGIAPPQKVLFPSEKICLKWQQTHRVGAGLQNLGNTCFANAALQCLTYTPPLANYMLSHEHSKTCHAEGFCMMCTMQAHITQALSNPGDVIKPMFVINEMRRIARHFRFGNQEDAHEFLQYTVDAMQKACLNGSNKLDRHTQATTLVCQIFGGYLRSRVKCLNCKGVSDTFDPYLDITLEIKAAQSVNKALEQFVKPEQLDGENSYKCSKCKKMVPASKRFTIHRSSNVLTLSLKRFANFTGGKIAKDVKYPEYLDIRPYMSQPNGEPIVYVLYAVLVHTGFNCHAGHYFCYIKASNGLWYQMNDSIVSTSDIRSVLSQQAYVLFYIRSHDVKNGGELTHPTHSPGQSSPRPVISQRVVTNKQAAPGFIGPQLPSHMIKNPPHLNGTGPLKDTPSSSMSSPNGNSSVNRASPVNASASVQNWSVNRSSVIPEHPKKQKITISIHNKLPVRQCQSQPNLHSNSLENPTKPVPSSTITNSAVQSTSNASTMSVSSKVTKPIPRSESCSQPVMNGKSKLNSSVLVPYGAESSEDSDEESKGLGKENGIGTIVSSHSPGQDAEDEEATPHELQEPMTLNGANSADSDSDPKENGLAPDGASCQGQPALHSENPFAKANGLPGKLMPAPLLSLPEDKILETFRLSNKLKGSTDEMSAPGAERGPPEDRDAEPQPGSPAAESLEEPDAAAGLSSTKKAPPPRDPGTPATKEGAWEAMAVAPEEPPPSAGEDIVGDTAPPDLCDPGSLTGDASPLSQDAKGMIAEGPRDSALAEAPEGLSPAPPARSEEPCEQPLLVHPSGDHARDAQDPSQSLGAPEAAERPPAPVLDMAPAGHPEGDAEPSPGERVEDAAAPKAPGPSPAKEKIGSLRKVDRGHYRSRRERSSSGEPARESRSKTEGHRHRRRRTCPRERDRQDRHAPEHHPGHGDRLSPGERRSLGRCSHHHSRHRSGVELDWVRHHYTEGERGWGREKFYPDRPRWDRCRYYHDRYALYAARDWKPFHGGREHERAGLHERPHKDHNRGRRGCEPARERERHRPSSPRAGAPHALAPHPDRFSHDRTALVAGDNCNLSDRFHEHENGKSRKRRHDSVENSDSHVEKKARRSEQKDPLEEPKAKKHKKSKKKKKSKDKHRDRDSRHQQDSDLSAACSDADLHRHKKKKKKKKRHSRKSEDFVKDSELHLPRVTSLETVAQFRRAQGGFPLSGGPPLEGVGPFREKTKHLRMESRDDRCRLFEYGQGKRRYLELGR
In short: (§1)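 Labelled DUBs from HEK293T lysate were NeutrAvidin-enriched, digested with LysC and trypsin, and run by diaPASEF LC-MS/MS. Before that, each 495 µg sample in Tris/CHAPS/IGEPAL buffer with protease inhibitors was treated in triplicate with fragment at 200 µM or vehicle for 3 h, then with Biotin-Ahx-Ub-VS at 0.5 µM final for 1 h. Values are average log2 ratios of fragment over vehicle by unpaired t-test, based on global-median-normalised Spectronaut label-free quantities from proteins with ≥2 unique peptides.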

USP46 = USP46 (UniProt P62068)
Chain of USP46 (P62068 whole entry): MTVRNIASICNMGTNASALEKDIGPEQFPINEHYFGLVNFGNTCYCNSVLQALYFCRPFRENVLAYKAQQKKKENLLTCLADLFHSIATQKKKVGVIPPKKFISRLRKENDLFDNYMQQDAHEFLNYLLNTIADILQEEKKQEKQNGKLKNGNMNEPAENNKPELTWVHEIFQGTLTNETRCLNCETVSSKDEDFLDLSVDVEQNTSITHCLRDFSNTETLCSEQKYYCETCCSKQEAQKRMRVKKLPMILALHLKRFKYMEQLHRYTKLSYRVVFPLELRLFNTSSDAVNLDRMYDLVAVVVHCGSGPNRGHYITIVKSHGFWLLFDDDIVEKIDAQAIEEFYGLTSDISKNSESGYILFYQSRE
In short: as §1

USP47 = target: T2, USP47 (UniProt Q96K76)
T2 sequence (whole entry): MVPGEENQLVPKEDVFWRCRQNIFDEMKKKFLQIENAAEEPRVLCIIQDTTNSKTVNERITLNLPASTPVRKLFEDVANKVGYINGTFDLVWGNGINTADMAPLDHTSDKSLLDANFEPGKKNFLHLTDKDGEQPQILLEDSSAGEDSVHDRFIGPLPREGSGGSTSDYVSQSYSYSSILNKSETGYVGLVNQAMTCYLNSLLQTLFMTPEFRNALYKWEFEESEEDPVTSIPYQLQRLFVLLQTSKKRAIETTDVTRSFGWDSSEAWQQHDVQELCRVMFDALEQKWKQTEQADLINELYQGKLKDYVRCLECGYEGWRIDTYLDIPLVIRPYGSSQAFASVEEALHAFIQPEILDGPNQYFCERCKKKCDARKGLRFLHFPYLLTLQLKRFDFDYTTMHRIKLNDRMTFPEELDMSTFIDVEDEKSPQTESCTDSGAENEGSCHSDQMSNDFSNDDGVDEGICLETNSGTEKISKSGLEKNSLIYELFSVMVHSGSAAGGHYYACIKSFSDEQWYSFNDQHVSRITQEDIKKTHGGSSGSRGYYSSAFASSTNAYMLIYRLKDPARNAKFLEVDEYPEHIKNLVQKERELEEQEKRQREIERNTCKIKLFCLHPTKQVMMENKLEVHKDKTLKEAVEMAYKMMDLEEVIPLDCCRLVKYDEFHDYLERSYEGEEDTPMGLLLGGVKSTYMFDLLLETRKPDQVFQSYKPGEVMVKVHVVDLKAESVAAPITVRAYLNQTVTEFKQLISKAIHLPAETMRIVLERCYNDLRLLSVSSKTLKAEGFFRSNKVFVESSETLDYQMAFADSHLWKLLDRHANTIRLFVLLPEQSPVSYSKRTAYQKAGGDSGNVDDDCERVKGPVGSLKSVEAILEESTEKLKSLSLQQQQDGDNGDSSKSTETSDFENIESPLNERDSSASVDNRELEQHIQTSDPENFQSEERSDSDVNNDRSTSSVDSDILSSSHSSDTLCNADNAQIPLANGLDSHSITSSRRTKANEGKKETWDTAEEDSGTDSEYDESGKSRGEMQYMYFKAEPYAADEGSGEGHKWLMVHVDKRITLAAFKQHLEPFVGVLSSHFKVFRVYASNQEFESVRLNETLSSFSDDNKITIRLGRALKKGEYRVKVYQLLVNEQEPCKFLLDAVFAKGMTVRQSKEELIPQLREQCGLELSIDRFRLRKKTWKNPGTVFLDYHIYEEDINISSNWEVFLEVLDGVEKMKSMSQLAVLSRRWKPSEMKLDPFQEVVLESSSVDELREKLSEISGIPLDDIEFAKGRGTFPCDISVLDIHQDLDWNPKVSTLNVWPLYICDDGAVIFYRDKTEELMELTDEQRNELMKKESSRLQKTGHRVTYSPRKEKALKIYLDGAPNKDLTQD
In short: as §1

USP48 = target: T3, USP48 (UniProt Q86UV5)
T3 sequence (whole entry): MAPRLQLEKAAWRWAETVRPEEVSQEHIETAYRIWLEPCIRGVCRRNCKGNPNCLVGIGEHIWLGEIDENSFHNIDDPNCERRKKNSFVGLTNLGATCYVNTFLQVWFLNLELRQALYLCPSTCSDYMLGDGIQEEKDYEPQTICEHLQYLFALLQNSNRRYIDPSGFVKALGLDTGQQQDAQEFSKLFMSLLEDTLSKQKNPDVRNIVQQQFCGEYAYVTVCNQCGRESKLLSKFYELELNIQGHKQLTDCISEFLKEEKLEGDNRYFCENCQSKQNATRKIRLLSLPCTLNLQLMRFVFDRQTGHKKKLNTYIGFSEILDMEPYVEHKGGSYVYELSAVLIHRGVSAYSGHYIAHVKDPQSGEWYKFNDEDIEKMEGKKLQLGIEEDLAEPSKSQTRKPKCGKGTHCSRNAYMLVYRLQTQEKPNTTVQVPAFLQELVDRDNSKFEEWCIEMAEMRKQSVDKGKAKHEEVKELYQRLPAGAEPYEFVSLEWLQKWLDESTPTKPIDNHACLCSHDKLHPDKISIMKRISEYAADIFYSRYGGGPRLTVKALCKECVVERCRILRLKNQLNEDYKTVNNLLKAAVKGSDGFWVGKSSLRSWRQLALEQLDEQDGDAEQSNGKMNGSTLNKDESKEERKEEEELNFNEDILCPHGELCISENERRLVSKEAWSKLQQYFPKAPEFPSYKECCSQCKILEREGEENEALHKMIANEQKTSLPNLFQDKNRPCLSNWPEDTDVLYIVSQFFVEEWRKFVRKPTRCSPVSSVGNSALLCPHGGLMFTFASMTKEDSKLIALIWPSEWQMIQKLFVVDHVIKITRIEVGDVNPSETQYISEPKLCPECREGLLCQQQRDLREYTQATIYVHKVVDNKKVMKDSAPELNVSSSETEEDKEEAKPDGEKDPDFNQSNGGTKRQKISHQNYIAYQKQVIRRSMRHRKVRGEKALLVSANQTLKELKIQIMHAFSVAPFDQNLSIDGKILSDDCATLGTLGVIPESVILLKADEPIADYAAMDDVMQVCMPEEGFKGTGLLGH
In short: as §1

USP5 = target: T4, USP5 (UniProt P45974)
T4 sequence (whole entry): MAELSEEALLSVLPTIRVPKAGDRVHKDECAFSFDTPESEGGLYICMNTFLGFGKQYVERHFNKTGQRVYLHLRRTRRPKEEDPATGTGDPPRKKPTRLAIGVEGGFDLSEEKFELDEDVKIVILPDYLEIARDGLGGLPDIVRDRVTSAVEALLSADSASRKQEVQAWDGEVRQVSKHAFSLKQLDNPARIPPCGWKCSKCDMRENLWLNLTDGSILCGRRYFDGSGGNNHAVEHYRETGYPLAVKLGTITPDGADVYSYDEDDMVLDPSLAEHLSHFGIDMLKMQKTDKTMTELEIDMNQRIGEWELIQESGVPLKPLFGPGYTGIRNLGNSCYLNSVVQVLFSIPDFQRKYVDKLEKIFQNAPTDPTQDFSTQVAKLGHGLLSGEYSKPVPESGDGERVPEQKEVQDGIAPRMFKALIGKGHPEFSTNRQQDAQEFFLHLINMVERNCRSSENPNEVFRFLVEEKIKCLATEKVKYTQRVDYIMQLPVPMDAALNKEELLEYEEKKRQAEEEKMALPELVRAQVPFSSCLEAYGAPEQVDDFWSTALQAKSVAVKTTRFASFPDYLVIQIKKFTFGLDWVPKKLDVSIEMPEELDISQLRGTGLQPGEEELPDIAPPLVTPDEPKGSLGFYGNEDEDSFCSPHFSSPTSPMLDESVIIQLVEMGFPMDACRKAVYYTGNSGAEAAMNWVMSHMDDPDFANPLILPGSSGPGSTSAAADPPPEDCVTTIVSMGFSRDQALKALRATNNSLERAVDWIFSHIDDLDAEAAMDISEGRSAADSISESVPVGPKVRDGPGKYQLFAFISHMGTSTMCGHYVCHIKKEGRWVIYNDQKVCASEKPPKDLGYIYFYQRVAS
In short: as §1

USP54 = USP54 (UniProt Q70EL1)
In short: as §1

USP7 = USP7 (UniProt Q93009)
Chain of USP7 (Q93009 whole entry, looked up): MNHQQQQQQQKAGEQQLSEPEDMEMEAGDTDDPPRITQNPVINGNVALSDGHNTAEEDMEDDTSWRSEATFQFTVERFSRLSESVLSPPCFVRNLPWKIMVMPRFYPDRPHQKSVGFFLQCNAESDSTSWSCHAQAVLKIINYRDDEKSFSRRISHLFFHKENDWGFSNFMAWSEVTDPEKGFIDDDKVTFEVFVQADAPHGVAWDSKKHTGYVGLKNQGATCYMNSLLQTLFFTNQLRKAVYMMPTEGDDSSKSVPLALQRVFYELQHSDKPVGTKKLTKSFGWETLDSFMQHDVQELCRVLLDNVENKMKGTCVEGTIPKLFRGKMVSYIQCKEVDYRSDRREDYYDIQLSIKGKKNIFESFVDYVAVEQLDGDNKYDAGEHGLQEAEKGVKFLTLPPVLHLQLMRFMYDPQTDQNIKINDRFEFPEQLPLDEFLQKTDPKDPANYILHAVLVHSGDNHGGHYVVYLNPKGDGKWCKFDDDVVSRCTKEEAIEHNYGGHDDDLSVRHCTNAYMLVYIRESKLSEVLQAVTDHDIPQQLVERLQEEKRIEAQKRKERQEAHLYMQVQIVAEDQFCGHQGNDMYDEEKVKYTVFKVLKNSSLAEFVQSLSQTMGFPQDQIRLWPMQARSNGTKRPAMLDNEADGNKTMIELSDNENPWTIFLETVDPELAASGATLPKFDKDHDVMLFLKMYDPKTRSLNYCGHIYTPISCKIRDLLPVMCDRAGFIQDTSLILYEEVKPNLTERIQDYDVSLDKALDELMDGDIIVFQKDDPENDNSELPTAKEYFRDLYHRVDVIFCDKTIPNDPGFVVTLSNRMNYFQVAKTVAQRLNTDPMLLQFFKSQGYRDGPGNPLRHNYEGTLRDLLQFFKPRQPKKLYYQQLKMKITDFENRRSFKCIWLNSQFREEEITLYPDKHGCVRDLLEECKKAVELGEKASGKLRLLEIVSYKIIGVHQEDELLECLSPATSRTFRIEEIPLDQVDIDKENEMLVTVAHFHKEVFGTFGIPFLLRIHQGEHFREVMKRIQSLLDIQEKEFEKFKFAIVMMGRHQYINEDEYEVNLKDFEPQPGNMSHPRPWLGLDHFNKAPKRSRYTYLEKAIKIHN
In short: as §1

USP8 = target: T5, USP8 (UniProt P40818)
T5 sequence (whole entry): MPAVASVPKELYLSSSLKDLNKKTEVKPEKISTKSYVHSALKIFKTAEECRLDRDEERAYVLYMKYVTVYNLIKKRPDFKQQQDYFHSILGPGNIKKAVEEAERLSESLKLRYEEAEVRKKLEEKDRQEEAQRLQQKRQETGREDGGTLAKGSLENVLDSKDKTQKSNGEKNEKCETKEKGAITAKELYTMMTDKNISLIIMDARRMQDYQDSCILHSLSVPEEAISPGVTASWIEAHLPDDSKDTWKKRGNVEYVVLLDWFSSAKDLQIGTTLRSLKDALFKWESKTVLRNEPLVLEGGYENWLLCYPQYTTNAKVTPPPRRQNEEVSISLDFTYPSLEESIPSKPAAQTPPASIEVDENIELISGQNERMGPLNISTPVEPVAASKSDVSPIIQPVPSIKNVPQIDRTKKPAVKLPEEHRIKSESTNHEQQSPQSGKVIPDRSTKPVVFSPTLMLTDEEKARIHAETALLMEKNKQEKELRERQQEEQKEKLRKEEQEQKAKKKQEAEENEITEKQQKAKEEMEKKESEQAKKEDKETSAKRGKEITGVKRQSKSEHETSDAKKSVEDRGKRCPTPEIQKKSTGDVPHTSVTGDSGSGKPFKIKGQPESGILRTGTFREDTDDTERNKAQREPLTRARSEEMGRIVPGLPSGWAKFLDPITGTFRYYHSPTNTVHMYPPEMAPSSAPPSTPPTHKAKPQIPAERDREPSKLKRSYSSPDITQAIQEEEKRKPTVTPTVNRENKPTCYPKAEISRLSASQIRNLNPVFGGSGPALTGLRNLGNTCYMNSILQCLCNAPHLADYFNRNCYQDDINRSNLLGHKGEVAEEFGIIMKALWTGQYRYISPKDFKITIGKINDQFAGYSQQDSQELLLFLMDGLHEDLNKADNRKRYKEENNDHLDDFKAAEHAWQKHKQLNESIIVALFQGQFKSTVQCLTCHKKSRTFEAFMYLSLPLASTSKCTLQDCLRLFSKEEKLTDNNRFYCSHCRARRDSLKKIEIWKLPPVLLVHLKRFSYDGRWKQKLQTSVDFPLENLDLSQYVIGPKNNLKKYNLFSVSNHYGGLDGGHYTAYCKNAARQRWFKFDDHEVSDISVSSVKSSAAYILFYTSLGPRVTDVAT
In short: as §1

USP9X = USP9X (UniProt Q93008)
Chain of USP9X (Q93008 whole entry): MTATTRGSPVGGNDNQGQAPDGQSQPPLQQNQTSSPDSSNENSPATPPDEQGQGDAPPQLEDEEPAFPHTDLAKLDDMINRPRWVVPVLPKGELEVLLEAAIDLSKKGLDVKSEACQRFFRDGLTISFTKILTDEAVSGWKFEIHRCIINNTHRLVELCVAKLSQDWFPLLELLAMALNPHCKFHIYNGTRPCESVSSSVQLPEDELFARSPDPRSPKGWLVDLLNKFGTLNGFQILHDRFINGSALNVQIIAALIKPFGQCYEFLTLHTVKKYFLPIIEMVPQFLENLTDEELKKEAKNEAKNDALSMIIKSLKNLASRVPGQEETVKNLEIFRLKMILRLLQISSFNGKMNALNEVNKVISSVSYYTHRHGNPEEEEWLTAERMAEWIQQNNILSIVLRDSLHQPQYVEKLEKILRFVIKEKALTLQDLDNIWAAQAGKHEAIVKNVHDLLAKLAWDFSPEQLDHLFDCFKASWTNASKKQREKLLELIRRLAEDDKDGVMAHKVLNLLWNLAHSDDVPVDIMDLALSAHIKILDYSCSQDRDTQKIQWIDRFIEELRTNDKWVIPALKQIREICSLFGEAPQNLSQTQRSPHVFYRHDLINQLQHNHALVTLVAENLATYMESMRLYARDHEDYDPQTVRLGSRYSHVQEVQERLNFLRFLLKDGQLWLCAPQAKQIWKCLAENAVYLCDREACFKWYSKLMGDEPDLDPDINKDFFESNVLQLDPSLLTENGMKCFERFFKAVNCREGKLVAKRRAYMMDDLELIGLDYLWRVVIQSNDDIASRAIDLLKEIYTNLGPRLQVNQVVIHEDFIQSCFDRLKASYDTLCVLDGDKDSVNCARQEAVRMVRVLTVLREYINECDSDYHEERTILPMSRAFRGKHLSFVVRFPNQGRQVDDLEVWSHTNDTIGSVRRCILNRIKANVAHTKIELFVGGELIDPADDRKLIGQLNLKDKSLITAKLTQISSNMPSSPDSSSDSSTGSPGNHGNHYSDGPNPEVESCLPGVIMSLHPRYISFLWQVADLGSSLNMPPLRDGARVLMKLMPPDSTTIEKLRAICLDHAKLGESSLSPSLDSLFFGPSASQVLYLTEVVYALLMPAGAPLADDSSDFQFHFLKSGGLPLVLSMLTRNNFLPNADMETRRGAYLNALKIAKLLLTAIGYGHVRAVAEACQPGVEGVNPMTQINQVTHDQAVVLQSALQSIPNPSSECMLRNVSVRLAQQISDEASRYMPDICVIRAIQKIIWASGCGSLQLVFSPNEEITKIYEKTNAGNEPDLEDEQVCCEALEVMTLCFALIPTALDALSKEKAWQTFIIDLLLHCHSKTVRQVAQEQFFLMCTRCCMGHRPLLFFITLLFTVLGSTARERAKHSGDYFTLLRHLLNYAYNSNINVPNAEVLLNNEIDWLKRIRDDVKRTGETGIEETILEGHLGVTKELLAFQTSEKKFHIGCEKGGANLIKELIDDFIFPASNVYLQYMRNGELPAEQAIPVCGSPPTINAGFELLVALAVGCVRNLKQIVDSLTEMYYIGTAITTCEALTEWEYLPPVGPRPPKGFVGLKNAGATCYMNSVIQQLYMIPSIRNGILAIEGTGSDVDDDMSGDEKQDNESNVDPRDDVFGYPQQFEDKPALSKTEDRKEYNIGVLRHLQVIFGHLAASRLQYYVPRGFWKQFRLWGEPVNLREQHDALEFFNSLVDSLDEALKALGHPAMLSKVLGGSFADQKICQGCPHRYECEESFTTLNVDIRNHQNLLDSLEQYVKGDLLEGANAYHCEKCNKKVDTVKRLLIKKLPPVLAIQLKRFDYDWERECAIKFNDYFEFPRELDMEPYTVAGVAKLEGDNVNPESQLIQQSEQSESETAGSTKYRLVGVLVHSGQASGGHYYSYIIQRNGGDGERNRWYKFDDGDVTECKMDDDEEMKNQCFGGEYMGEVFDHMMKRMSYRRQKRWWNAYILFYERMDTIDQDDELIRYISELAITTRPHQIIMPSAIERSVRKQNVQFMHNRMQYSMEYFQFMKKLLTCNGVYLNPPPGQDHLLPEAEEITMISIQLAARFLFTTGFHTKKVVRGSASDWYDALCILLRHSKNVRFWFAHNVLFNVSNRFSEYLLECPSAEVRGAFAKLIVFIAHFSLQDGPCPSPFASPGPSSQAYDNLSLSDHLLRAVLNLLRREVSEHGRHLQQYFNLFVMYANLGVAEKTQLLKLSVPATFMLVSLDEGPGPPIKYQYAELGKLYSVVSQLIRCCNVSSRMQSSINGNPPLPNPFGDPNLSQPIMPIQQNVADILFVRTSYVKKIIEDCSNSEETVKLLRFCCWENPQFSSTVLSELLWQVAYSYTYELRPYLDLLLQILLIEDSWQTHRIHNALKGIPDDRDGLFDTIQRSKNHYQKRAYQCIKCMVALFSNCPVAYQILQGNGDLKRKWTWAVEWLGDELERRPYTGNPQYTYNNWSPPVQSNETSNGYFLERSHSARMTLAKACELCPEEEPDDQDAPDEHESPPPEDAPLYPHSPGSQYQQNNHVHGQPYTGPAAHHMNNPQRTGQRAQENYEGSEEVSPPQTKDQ
In short: as §1

UniProt O00487 = target: UniProt O00487
Chain of UniProt O00487 (O00487 whole entry): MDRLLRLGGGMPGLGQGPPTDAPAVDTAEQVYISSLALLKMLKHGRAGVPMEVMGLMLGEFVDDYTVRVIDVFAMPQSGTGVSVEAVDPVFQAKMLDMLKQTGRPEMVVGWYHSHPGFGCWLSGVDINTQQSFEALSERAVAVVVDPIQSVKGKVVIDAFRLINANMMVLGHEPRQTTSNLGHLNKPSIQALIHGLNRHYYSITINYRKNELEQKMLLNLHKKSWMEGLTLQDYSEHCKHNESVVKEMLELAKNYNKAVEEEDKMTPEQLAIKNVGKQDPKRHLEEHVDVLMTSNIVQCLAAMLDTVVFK
In short: as §1

Measured: log2 ratio of Biotin-Ahx-Ub-VS probe labelling

COc1ccc(-c2csc(NC(=O)CCl)n2)cc1
inactive: USP42 -0.269 | USP46 -0.355 | USP47 -0.0139 | USP48 -0.611 | USP5 0.0191 | USP54 0.204 | USP7 -0.576 | USP8 -0.316 | USP9X -0.66 | UniProt O00487 -0.101
